Holding throughout (assay): DAPPL (digital affinity profiling via proximity ligation, sequencing); 10 mM Tris-HCl pH 7.5, 50 mM NaCl, 1 mM DTT, 4% glycerol, room temperature, 30 min; GST-TFs on glutathione beads, 16-mer random dsDNA library, 0.1% formaldehyde crosslink after washing; high values mean tight binding
Experiment [1] concerns the target T1, FEV (Homo sapiens, UniProt Q99581 1-238).
T1 sequence: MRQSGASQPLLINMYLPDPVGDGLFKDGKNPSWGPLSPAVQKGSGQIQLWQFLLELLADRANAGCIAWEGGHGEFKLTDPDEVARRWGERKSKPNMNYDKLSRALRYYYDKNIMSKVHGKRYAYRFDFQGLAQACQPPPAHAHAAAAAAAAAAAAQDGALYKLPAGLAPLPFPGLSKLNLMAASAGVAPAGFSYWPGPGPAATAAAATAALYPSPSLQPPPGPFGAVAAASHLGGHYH
To be noted: protein: recombinant; tags: N-terminal GST; dsDNA, one strand shown. In short, it runs like this: (§1)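 After expression in yeast as GST fusions, human transcription factors were bound to glutathione beads, DNA-barcoded and mixed with a tag-only sample. The pools were incubated with 200 nmole of a 16-mer random double-stranded DNA library in Tris/NaCl/DTT/glycerol buffer (30 min, room temperature), washed and crosslinked with 0.1% formaldehyde. Proximity ligation with BsaI/T4 ligase ran for 1 h at 37 °C, before PCR amplification and sequencing on an Illumina NextSeq500. Binding signal is a hexamer's read frequency for a factor divided by its frequency for the tag-only sample.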

The target in experiment [2] is ETV5 (Homo sapiens, UniProt P41161 1-510). The settings on record: protein: recombinant; tags: N-terminal GST; dsDNA, one strand shown. The gist of the method: as §1
ETV5, sequence (P41161 whole entry): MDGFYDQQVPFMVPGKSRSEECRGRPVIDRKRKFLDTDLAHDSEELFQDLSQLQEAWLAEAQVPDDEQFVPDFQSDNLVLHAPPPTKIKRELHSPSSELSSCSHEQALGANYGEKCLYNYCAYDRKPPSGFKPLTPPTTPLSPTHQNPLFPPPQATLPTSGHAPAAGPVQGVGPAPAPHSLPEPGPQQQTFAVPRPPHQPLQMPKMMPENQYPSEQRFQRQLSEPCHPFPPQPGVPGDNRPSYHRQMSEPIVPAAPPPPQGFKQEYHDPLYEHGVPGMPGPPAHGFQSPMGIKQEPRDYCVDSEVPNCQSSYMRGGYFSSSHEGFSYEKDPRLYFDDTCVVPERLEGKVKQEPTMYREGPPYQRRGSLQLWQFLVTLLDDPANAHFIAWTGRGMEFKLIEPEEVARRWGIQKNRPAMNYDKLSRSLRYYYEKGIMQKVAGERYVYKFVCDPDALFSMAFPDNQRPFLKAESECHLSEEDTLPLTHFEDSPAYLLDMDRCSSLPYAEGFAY
Experiment [3] addresses HSF1 (Homo sapiens, UniProt Q00613 1-529). The settings on record: protein: recombinant; tags: N-terminal GST; chain copies: 3; dsDNA, one strand shown. In short, it runs like this: as §1
In experiment [4] the target is T2, SPIC (Homo sapiens, UniProt Q8N5J4 1-248).
T2 sequence: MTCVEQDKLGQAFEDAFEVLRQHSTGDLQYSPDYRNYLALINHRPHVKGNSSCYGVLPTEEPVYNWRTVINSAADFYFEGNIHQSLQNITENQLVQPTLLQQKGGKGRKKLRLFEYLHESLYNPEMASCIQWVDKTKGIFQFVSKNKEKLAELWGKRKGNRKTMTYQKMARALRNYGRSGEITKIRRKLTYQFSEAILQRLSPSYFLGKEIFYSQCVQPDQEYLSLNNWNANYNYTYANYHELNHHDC
To be noted: protein: recombinant; tags: N-terminal GST; dsDNA, one strand shown. The gist of the method:
as §1

The target in experiment [5] is ELF4 (Homo sapiens, UniProt Q99607 1-663). The settings on record: protein: recombinant; tags: N-terminal GST; dsDNA, one strand shown. In short, it runs like this:
as §1

The target of experiment [6] is T3, ELK4 (Homo sapiens, UniProt P28324-2 1-405).
T3 sequence: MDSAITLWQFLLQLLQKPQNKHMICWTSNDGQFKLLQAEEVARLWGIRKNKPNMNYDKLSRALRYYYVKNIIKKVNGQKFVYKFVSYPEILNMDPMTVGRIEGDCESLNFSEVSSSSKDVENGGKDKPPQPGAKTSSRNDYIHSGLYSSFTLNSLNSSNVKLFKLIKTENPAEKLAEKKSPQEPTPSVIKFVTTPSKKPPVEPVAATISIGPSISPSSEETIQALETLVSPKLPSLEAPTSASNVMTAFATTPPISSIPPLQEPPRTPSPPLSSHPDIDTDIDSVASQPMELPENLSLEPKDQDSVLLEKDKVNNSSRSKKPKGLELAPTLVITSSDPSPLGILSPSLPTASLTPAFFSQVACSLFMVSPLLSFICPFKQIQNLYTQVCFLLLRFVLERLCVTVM
To be noted: protein: recombinant; tags: N-terminal GST; dsDNA, one strand shown. In short, it runs like this: as §1

The target of experiment [7] is T4, ETV2 (Homo sapiens, UniProt O00321 1-342).
T4 sequence: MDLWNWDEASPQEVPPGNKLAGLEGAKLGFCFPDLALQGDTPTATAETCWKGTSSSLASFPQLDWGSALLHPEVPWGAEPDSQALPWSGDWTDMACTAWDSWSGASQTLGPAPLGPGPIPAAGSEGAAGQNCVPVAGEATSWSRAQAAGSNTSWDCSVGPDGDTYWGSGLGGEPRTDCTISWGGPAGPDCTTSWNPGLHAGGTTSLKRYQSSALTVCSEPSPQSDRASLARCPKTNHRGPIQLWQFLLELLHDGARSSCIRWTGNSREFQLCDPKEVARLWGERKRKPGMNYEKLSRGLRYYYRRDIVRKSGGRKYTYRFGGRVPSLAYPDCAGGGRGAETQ
The settings on record: protein: recombinant; tags: N-terminal GST; dsDNA, one strand shown. The gist of the method:
as §1

In experiment [8] the target is T5, ELF3 (Homo sapiens, UniProt P78545 1-371).
T5 sequence: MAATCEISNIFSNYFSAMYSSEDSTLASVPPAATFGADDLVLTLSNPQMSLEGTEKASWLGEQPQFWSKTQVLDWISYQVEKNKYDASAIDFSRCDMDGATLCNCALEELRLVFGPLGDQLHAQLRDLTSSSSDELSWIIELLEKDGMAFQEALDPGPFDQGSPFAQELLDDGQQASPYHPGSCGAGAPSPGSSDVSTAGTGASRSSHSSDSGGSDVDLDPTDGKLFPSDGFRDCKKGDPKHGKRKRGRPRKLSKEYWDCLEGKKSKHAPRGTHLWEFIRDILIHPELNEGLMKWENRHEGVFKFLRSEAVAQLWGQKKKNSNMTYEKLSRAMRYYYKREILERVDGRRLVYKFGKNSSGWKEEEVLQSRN
To be noted: protein: recombinant; tags: N-terminal GST; dsDNA, one strand shown. In short, it runs like this: as §1

Experiment [9] addresses CRX (Homo sapiens, UniProt O43186 1-299). To be noted: protein: recombinant; tags: N-terminal GST; dsDNA, one strand shown. The gist of the method: as §1
For experiment [10], the target named is ETV1 (Homo sapiens, UniProt P50549 1-477). To be noted: protein: recombinant; tags: N-terminal GST; dsDNA, one strand shown. The gist of the method:
as §1

Experiment [11] concerns the target T6, ERF (Homo sapiens, UniProt P50548 1-548).
T6 sequence: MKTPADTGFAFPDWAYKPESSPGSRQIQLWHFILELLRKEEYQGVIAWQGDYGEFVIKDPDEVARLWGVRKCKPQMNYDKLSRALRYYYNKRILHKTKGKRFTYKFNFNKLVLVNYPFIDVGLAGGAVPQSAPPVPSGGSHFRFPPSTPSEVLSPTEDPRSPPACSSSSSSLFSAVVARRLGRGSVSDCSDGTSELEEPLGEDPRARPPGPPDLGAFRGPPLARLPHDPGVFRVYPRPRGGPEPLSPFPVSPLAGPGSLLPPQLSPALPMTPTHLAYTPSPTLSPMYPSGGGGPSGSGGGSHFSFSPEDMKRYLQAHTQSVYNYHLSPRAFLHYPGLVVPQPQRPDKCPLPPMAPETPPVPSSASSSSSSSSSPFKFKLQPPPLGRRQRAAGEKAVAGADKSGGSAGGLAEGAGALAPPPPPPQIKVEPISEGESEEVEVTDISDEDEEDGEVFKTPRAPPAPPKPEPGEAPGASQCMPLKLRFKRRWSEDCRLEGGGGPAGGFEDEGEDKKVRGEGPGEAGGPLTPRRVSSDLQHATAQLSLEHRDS
The settings on record: protein: recombinant; tags: N-terminal GST; dsDNA, one strand shown. In short, it runs like this: as §1

Experiment [12] has as its target T7, ETV3L (Homo sapiens, UniProt Q6ZN32 1-361).
T7 sequence: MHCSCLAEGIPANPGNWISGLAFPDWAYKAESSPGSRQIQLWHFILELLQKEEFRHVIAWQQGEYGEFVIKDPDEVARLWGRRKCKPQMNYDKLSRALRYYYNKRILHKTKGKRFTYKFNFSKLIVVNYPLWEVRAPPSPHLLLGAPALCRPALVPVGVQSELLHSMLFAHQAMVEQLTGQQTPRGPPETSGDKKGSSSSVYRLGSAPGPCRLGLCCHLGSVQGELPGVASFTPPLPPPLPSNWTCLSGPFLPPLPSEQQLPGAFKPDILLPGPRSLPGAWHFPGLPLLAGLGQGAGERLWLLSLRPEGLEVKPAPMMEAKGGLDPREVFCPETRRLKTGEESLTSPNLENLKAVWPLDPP
To be noted: protein: recombinant; tags: N-terminal GST; dsDNA, one strand shown. In short, it runs like this: as §1

Experiment [13] deals with T8, ETS2 (Homo sapiens, UniProt P15036 1-469).
T8 sequence: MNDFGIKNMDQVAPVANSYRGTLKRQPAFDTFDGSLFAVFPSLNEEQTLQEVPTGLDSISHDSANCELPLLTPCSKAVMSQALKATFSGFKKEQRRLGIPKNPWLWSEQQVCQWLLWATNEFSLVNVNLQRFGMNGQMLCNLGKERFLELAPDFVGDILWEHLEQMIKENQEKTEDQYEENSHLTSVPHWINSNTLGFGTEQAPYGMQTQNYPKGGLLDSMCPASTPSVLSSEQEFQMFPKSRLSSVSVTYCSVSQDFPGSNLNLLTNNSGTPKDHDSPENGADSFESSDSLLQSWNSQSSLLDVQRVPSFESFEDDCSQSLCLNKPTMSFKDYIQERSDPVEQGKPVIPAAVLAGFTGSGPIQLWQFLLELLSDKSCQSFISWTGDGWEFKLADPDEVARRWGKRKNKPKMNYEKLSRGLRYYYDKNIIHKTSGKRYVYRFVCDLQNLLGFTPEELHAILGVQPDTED
The settings on record: protein: recombinant; tags: N-terminal GST; dsDNA, one strand shown. In short, it runs like this: as §1

For experiment [14], the target named is T9, SPDEF (Homo sapiens, UniProt O95238 1-335).
T9 sequence: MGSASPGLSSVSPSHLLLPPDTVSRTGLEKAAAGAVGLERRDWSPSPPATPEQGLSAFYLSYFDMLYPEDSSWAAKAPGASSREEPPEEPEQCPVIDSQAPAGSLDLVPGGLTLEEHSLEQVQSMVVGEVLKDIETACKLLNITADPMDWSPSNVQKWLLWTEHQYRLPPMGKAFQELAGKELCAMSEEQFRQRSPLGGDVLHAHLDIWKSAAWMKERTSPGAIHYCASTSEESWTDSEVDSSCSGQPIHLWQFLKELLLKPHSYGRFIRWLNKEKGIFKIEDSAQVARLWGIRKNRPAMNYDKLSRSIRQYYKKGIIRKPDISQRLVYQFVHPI
To be noted: protein: recombinant; tags: N-terminal GST; dsDNA, one strand shown. The gist of the method: as §1

In experiment [15] the target is T10, ETV7 (Homo sapiens, UniProt Q9Y603 1-341).
T10 sequence: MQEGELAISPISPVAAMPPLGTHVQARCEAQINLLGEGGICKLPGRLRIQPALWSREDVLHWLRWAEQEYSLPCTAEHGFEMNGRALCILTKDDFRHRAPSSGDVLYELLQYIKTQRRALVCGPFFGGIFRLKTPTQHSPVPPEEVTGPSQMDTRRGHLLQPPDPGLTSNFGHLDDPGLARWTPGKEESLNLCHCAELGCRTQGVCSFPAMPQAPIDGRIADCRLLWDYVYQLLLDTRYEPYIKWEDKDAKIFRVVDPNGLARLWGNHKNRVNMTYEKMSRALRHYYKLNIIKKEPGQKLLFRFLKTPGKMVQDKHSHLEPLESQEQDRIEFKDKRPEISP
To be noted: protein: recombinant; tags: N-terminal GST; dsDNA, one strand shown. The gist of the method:
as §1

Experiment [16] addresses T11, ELF5 (Homo sapiens, UniProt Q9UKW6-2 1-255).
T11 sequence: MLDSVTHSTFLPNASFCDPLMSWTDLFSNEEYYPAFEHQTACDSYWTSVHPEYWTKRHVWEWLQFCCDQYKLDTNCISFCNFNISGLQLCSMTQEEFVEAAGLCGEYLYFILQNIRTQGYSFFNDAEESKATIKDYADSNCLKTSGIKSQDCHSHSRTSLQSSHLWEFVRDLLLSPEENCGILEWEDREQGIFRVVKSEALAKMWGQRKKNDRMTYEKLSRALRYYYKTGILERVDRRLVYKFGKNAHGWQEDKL
To be noted: protein: recombinant; tags: N-terminal GST; dsDNA, one strand shown. The gist of the method: as §1

Experiment [17] concerns the target T12, ETV3 (Homo sapiens, UniProt P41162-2 1-143).
T12 sequence: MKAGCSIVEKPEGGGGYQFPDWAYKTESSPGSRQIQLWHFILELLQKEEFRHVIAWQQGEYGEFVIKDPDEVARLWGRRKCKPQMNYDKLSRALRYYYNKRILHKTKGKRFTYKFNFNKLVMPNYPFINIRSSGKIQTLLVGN
The settings on record: protein: recombinant; tags: N-terminal GST; dsDNA, one strand shown. The gist of the method: as §1

For experiment [18], the target named is ETV6 (Homo sapiens, UniProt P41212 1-452). The settings on record: protein: recombinant; tags: N-terminal GST; dsDNA, one strand shown. The gist of the method:
as §1

ELF4, sequence (Q99607 whole entry): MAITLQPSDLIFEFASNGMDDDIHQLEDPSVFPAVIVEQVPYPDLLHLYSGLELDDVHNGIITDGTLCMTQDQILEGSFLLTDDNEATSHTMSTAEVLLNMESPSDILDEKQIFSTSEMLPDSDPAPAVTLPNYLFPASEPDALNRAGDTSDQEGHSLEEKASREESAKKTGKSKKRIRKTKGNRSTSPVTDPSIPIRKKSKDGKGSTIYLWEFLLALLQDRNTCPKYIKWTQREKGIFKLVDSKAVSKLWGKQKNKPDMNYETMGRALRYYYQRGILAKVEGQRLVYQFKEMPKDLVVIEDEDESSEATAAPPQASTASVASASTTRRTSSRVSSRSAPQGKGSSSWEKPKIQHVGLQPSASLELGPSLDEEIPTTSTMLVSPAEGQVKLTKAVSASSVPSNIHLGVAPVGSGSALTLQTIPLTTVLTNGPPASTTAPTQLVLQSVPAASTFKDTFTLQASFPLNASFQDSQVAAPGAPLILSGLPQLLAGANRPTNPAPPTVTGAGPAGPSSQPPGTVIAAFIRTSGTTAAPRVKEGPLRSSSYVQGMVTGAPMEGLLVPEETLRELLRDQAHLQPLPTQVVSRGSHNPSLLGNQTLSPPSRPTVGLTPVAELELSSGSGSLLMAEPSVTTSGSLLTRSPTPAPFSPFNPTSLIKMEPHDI
ETV1, sequence (P50549 whole entry): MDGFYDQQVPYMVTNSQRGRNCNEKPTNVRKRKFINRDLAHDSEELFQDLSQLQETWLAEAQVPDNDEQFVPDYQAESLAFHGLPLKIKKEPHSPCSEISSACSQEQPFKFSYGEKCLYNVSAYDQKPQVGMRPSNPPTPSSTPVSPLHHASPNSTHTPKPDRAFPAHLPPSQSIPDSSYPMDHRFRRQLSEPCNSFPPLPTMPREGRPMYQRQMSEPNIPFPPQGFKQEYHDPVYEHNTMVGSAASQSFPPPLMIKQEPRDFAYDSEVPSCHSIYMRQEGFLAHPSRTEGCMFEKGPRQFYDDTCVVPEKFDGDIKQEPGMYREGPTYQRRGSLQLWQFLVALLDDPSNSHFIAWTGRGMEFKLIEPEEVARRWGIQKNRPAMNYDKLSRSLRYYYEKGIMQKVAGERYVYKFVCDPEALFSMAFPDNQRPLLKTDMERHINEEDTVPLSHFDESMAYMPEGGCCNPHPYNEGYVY
HSF1, sequence (Q00613 whole entry): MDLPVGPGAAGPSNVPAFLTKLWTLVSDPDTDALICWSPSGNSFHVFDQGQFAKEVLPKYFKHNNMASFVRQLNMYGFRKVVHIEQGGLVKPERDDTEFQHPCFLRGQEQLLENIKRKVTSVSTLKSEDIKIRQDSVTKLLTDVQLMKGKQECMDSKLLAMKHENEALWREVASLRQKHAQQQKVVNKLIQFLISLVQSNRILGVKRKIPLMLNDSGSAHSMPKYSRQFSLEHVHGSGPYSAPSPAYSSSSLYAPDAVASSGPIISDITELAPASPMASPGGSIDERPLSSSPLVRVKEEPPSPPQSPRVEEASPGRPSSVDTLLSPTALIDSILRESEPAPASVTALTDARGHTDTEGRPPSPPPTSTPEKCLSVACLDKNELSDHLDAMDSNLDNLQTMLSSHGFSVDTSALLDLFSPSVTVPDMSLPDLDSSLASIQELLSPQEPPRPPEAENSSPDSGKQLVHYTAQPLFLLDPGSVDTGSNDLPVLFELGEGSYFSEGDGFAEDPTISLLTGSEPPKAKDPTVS
ETV6, sequence (P41212 whole entry): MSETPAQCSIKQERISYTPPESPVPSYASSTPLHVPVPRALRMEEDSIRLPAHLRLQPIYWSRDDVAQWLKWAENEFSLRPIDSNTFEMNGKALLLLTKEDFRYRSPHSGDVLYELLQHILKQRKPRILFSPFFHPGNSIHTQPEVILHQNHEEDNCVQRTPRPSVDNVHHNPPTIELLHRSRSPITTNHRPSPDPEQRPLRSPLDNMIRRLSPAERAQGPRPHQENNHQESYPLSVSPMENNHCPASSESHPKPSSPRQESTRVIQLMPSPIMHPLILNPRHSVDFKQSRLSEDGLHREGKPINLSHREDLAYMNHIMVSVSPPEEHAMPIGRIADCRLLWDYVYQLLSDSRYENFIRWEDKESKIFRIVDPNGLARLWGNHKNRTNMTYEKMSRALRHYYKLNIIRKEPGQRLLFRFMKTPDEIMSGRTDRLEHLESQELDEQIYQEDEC
CRX, sequence (O43186 whole entry): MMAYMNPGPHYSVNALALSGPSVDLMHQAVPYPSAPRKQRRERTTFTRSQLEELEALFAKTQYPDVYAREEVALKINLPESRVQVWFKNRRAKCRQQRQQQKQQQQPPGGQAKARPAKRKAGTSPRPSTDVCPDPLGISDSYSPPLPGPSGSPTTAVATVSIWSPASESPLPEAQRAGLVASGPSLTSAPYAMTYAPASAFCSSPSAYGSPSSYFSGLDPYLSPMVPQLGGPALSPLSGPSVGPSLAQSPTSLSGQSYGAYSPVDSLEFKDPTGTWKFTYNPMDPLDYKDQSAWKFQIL

In the case of TCTGCG, the binding signal in experiment [1] is 1.22 fold enrichment (6-mer frequency, TF over GST control); in experiment [2] it was 1.22 fold enrichment (6-mer frequency, TF over GST control); in experiment [3], 1.15 fold enrichment (6-mer frequency, TF over GST control); in experiment [4], 1.24 fold enrichment (6-mer frequency, TF over GST control); in experiment [5] it was 1.2 fold enrichment (6-mer frequency, TF over GST control); in experiment [6] it was 1.14 fold enrichment (6-mer frequency, TF over GST control). Further, the binding signal in [7] was 1.19 fold enrichment (6-mer frequency, TF over GST control); in [8], 1.31 fold enrichment (6-mer frequency, TF over GST control); in experiment [9] it was 1.09 fold enrichment (6-mer frequency, TF over GST control); in [10], 1.45 fold enrichment (6-mer frequency, TF over GST control); in experiment [11], 1.07 fold enrichment (6-mer frequency, TF over GST control); in experiment [12] it was 1.23 fold enrichment (6-mer frequency, TF over GST control). Further, the binding signal in experiment [13] was 1.17 fold enrichment (6-mer frequency, TF over GST control); in [14] it was 1.21 fold enrichment (6-mer frequency, TF over GST control); in [15], 1.09 fold enrichment (6-mer frequency, TF over GST control); in experiment [16], 1.15 fold enrichment (6-mer frequency, TF over GST control); in experiment [17], 1.16 fold enrichment (6-mer frequency, TF over GST control); in [18], 1.14 fold enrichment (6-mer frequency, TF over GST control).

These data come from PMC7862700, “An all-to-all approach to the identification of sequence-specific readers for epigenetic DNA modifications on cytosine”.
